From PubChem BioAssay (NCATS)
Inconclusive results are not listed. Active and inactive are the calls of the source. Calls follow the shape of the dose curve; as a rule, active = well fitted inhibition curve with a large enough effect; inconclusive = small, poorly fitted or top-dose-only effect; inactive = flat fitted curve, though single readings scatter.
% is scaled to controls: 0 for no effect and ±100 for the full control effect; potency is read from the fitted curve at half-maximal effect.

Each compound was assayed on KB-3-1 (assay: Cytotoxic Profiling of Annotated Libraries Using Quantitative High-Throughput Screening (AID 1296008; also: nearly all actives have a fitted effect of over 60% in size)). Conditions: Five cell lines viability, CellTiter-Glo ATP luminescence, 48-72 h; max response: stronger effect = lower value.
In short: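 Cytotoxicity was measured as CellTiter-Glo ATP luminescence, read after 10 min at room temperature. Compound treatment of the cells lasted 48 or 72 hr at 37 degrees Celsius in a qHTS format.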
With `CCN1CCN(Cc2ccc(NC(=O)c3ccc(C)c(NC(=O)c4cncc(-c5cccs5)c4)c3)cc2C(F)(F)F)CC1` the Potency was 14.6 µM (active). In the case of `Cc1cc(C)nc(NS(=O)(=O)c2ccc(NC(=S)NC(=O)COc3ccc(Br)cc3Cl)cc2)n1`, the max response is reported as 8.68% (inactive). In the case of `CC(Nc1ncnc2nc[nH]c12)c1cc2cccc(Cl)c2c(=O)n1-c1ccccc1` (stereo unspecified), the max response is reported as -11.3% (inactive). In the case of `CC1=C(C)C(=O)OC(C(C)C2CCC3C4CC=C5CC(OC6OC(COC7OC(CO)C(O)C(O)C7O)C(O)C(O)C6O)CC(O)C5(C)C4CCC23C)C1` (stereo unspecified), the max response is reported as 8.05% (inactive). In the case of `CS(=O)(=O)N1CCC(NC(=O)c2[nH]ncc2NC(=O)c2c(Cl)cccc2Cl)CC1`, the Potency is reported as 0.82 µM (active). With `CC(=O)c1c(O)cc(O[C@@H]2O[C@H](CO)[C@@H](O)[C@H](O)[C@H]2O)cc1O` the outcome was “inactive”. `COc1ccc([C@H]2CNC(=O)C2)cc1OC1CCCC1` was tested, and the max response was -2.59% (inactive). With `CCC(COC)n1nnc2c(Nc3ccc(OC)cc3C)nc(C)cc21` (stereo unspecified) the max response was 6.85% (inactive). With `C[C@H]1CC[C@@]2(OC1)O[C@H]1CC3C4CC[C@H]5C[C@@H](O)[C@H](O)C[C@]5(C)C4=CC(=O)[C@]3(C)[C@H]1[C@@H]2C` (stereo partly specified) the max response was 0.923% (inactive). `CC(C)c1cc(C(=O)N2CC[C@H](NC(=O)C3CC3)C2)n[nH]1` was tested, and the max response was -1.18% (inactive). For `CC[C@H]1OC(=O)[C@H](C)[C@@H](O[C@H]2C[C@@](C)(OC)[C@@H](O)[C@H](C)O2)[C@H](C)[C@@H](O[C@@H]2O[C@H](C)C[C@H](N(C)C)[C@H]2O)[C@](C)(O)C[C@@H](C)C(=O)[C@H](C)[C@H]2OC(=O)O[C@@]21C`, the max response was 7.84% (inactive).
